PubChem BioAssay (NCI)
“And” between values parts separate entries of the source, which are not always exact repeats. Equal entries are not always repeated. The panel holds about 83,000 compounds, 20% with a hit somewhere; the sample as a whole holds those more often.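 The test compound was applied at a single concentration to cells in 96-well plates for 48 hours, and percent growth was recorded.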 The source made the active and inactive calls. The calls were made as follows: active = growth percent below 10; inactive = the rest.

System: MDA-MB-468 breast
Experiment: NCI-60 one-dose screen, 48 h (100 = growth as untreated, 0 = no growth, -100 = all killed)
Settings: 10 µM unless noted

Structure (SMILES) | growth
COc1ccc(C(=O)/C=C/c2c(OC)cc(OC)cc2OC)c(OC)c1 | -25.1% (active)
COc1ccc(Cn2cc(COc3ccc4c5ccnc(C)c5n(CCCc5ccccc5)c4c3)nn2)cc1 | 62.5% (inactive)
COc1ccc(C(=O)/C=C/c2cccnc2Nc2cc(OC)c(OC)c(OC)c2)cc1 | 9.95% (active)
CCNC1=CC(=O)c2ncccc2C1=O | 43.4% (inactive)
CCN1C(=O)N(CC)C2C1NN=c1s/c(=C\c3ccccc3)c(=O)n12 (configuration not stated) | 22.5% (inactive)
COc1ccc(-c2nc3sccn3c2/C=C/C(=O)c2cc(OC)c(OC)c(OC)c2)cc1OC | -13.4% (active)
COc1ccccc1NC(=O)OCC#CCOC(=O)Nc1ccccc1OC | 92.6% (inactive) and 89.9% (inactive)
S=C1SCN(Cc2cccs2)CN1Cc1cccs1 | 40.4% (inactive)
C=C1C(=O)O[C@H]2[C@H]1CC/C(COC(=O)/C=C\C(=O)NCc1ccc(Cn3c(=O)sn(CCI)c3=O)cc1)=C\CC[C@@]1(C)O[C@@H]21 | -36.2% (active)
O=C1c2ccccc2C(=O)c2c(NCCNCCO)ccc(NCCNCCO)c21 | -71.9% (active) and -54.1% (active) and -20.9% (active)
CCCCNNC(=O)c1ccc(-c2cccc(F)c2F)cc1 | -4.26% (active)
O=C(O)CCCCCN1C(=O)/C(=C/c2ccc(O)c(O)c2)SC1=S | 103% (inactive)
CC1C=CC(OC(=O)C(C)(O)CCC(O)(C(=O)OC2CC(O)C(C(C)C)CC2(C)O)C(C)C)(C(C)C)CC1 (configuration not stated) | -69.9% [4.63 µM] (active)
O=C(Nc1ccccc1)c1sc(-c2ccccc2)cc1O | 107% (inactive)
CNc1nnc2n(-c3ccccc3)c(=O)c3cnn(-c4ccccc4)c3n12 | 103% (inactive)
COCCn1cc(-c2nc(-c3cccnc3)cs2)c2cc(F)ccc21 | 100% (inactive)
COc1ccc(NC(=O)Nc2ccc(Nc3nc(C)cc(Nc4ccc(C)cc4)n3)cc2)cc1 | -68.9% (active)
CS(=O)(=O)Nc1ccc(Nc2c3ccccc3nc3cc([N+](=O)[O-])ccc23)cc1 | -43.3% (active)
CC(c1ccccn1)C(C)(O)C(C)c1ccccn1 (configuration not stated) | 106% (inactive)

Structure (SMILES) | growth
COc1ccc(C2=C(c3cc(OC)c(OC)c(OC)c3)C(=O)CC2)cc1 | 4.52% (active)
CC(C)=CCc1cc(O)c(O)c2oc3cc(O)cc(O)c3c(=O)c12 | 123% (inactive)
CC(C)OP(=O)(O)c1ncc(-c2ccc(C(F)(F)F)cc2)c(NC2CCCCCC2)n1 | 28% (inactive)
CCOC(=O)/C(C#N)=C\Nc1ccc2ncnc(Nc3ccc(Cl)cc3Cl)c2c1 | 56.4% (inactive)
O=[N+]([O-])c1ccc(-c2nnc(SCc3ccc(O)c4ncccc34)o2)cc1 | 16.2% (inactive)
O=C(/C=C/c1ccc(Br)cc1)c1ccccc1 | 96.3% (inactive)
COc1cc(C2=NN(c3ccccc3)C(c3cccc(Nc4ccnc5cc(C(F)(F)F)ccc45)c3)C2)cc(OC)c1OC (configuration not stated) | 92.2% (inactive)
COc1ccc(/C=C/c2nc3ccccc3nc2/C=C/c2ccc(OC)cc2)cc1 | 88.1% (inactive)
C=C(C)[C@@H]1CC[C@]2(C)[C@H](CC(=O)N[C@H]3[C@@H]4C[C@](C)(C(=O)OC)CC[C@]4(C)CC[C@]32C)[C@@]1(C)CCC#N | 83.3% (inactive)
COc1ccc2oc3c4[nH]c5ccccc5c4c4c(c3c2c1)C(=O)N(O)C4=O | 104% (inactive)
CC(=O)C(C(C)=O)C(c1ccccc1)C(C(C)=O)C(C)=O | 98.6% (inactive)
C=C(C)[C@@H]1C[C@@H]2Cc3cc(Cl)ccc3N1O2 | 96% (inactive)
O=C(CCCCCCNC(=O)c1csc(Br)n1)NO | 26.6% (inactive)
Cn1cc(C(=O)c2nc(-c3c[nH]c4ccc(F)cc34)no2)c2cc(F)ccc21 | 107% (inactive)
COC(=O)[C@]1(C)CC[C@]2(C)CC[C@]3(C)C(=CC(=O)[C@@H]4[C@@]5(C)CCC(=O)NC(C)(C)[C@@H]5CC[C@]43C)[C@@H]2C1 | -49.5% [100 µM] (active)
COc1ccc(-c2nc3cc(Cl)c(Cl)cc3n2CC(=O)N=Nc2c(O)[nH]c3ccc(Br)cc23)cc1 | -71% (active)
Nc1nc(N)c2c(n1)NC(c1cccc(Nc3ccnc4cc(C(F)(F)F)ccc34)c1)CC(c1ccc(Cl)cc1)=N2 (configuration not stated) | 21.5% (inactive)
NC1=NC(c2ccccc2)N=C(Nc2ccccc2)N1 (configuration not stated) | 9.95% (active)
